# Measured values: PubChem BioAssay AID1362 (SRMLSC, 2008)
# The campaign covered roughly 190,000 compounds. About 4,000 (2.1%) were called active. This is one part of a sample in which actives are shown more often than they occur. No stated cut-off is given here; in the data, active means inhibition above about 58%; inactive means the rest, inconclusive results apart; tested in S. cerevisiae.
# Assay: growth inhibition of WT strain, primary screen, mitochondrial fusion inhibitor project, WT and mutant strains, chemical genetic (AID 1362)
# Conditions: mitochondrial fusion phenotypic screen, at 10 µM
# [1] = WT strain, growth inhibition, stronger effect = higher value
SMILES,inhibition [1],inhibition (mutant strain inhibition) [%]
O=C(NCC1COc2ccccc2O1)C1(c2ccccc2)CCCC1 (stereo not drawn),13.2% (inactive),3.88
Cc1ccc(Cl)c(NC(=O)CN2CCN(C=O)CC2)c1,-7.62% (inactive),12.5
COC(=O)C1=C(C(=O)c2ccc(C)cc2)C(c2ccccc2)n2nnnc2N1 (stereo not drawn),11.5% (inactive),4.37
C=CCn1c(=N)n(CC(O)COc2ccc(OC)cc2)c2ccccc21 (stereo not drawn),10.5% (inactive),-4.41
Cc1cccc(C)c1NC(=O)C1(C)c2cccc[n+]2CC(=O)N1Cc1cccs1 (stereo not drawn),-7.87% (inactive),0.75
CC(NC(=S)Nc1ccc(OC(F)F)cc1)c1ccc(F)cc1 (stereo not drawn),42.7% (inactive),-13.6
COc1ccccc1C(=O)N1CC2(C)CC1CC(C)(C)C2 (stereo not drawn),18.6% (inactive),10.1
CCN(CC)C(=O)Oc1ccc(OC(=O)N(CC)CC)cc1,-3.56% (inactive),8.46
CCCCCC(O)c1cccc(OCc2ccc3ccccc3n2)c1 (stereo not drawn),77.5% (active),12.2
COc1ccc(/C=C/C(=O)OCC(=O)Nc2cccc(Oc3ccccc3)c2)c(OC)c1,7.56% (inactive),8.13
CCCCc1nc(NCCN)c(C#N)c2c1CSC(C)(C)C2,85.3% (active),31.7
CN1C2CCC1/C(=C\c1ccccc1Cl)C(=O)/C2=C\c1ccccc1Cl,60.7% (active),32.3
Cc1nc2ccccc2c2oc(C(=O)NCC3CCCO3)cc12 (stereo not drawn),1.66% (inactive),-8.79
CCc1ccccc1N1C(=O)C2C3CC(=O)C(c4ccccc43)C2C1=O (stereo not drawn),5.26% (inactive),3.48
Cc1ccc(C(=O)N2CCN(S(=O)(=O)N3CCOCC3)CC2)cc1,8.87% (inactive),9.09
N#C/C(=C(\O)C(F)(F)F)c1nnc2n1CCCCC2,22% (inactive),13.5
Cc1cc(C)nc(NS(=O)(=O)c2ccc(N/C=C\C(=O)c3cccs3)cc2)n1,-2.27% (inactive),7.04
Cc1cc(C)c(OCCN2CC(C)OC(C)C2)c(Br)c1 (stereo not drawn),21.8% (inactive),42.5
CCOc1c(Cl)cc(/C=N/O)cc1OC,-6.94% (inactive),-20.7
COc1ccc(NC(=O)CCNS(=O)(=O)c2ccc3c(c2)c(=O)n(C)c(=O)n3C)cc1OC,-9.99% (inactive),2.95
CC(C)NC(=S)N1CCN(S(C)(=O)=O)CC1,-2.96% (inactive),11.2
CCCc1noc2c1/C(=N\O)CCC2,-2.57% (inactive),-4.14
COc1ccc(C2CC(c3cccs3)=NN2C(=O)CSc2nnc(N)s2)cc1OC (stereo not drawn),-8.12% (inactive),-5.34
N#CC1(C#N)C(C(=O)C23CC4CC(CC(C4)C2)C3)C12CCOCC2 (stereo not drawn),21.5% (inactive),11.6
Cc1ccc(Nc2cc(C)nc3c(C)ccc([N+](=O)[O-])c23)cc1,64.8% (active),56.9
CCOc1ccc(NC(=O)CCC(=O)n2nc(C)cc2C)cc1,-6.72% (inactive),-6.56
FC(F)(F)c1cc(-c2ccco2)nc(N2CCOCC2)n1,7.84% (inactive),9.26

SMILES,inhibition [1],inhibition (mutant strain inhibition) [%]
Cc1cc(=O)[nH]c(SCC(N)=O)c1C#N,59.8% (active),-65.4
Cc1ccc(OCc2n[nH]c(=S)n2-c2ccc(C)cc2)cc1,69.9% (active),60.1
O=C(Cc1ccccc1)NNC(=O)C1CCN(c2ncccn2)CC1,-17.4% (inactive),-9.74
CCN(CCCNC(=O)CSc1cc(=O)n(C)c2cc(Cl)ccc12)Cc1ccccc1,-10.6% (inactive),-11.8
Cn1c(N)c(C(=O)COC(=O)c2ccccc2NCc2ccco2)c(=O)n(C)c1=O,12.2% (inactive),-19.6
O=C(N/N=C/C=C/c1ccccc1)C1CC1(c1ccccc1)c1ccccc1 (stereo not drawn),17.1% (inactive),-3.76
O=C(O)c1cccc(NC(=S)N/N=C/c2c[nH]c3ccccc23)c1,-10.2% (inactive),4.36
O=C(c1ccc(-c2ccccc2)cc1)C1CCCN(C(=O)c2cncs2)C1 (stereo not drawn),-57.9% (inactive),9.01
Cc1cccc(C2=N/C(=C/c3cccs3)C(=O)O2)c1,-7.49% (inactive),9.32
Cc1ccnc(NC(=O)CCC(=O)N(CC(=O)NCc2ccccc2)Cc2ccco2)c1,-6.89% (inactive),16.9
COc1cc(/C=N/O)cc(Br)c1OCc1cccc(Cl)c1,91.4% (active),76.3
CCN1CN(Cc2ccccc2)CNC1=S,1.7% (inactive),0.04
COc1ccc(Cl)cc1NC(=O)C(C)N1CCc2ccccc21 (stereo not drawn),54% (inactive),18.4
CCCNC(=O)CN(Cc1ccccc1F)S(=O)(=O)c1ccc(C)cc1,-13.2% (inactive),-40.4
CCOc1cc(NC(=O)CCl)c(OCC)cc1NC(C)=O,-12.2% (inactive),11.6
CCN(CC)CCNc1nc(-c2ccc(OC(F)F)cc2)c(C)s1,14.9% (inactive),-3.63
COc1nc(NC2CCCCC2)nc(N2CCCCCC2)n1,66.3% (active),28.3
CCN=C1SC(CC(=O)Nc2ccc(C)cc2)C(=O)N1CC (stereo not drawn),-14.8% (inactive),6.26
CC(C)Cn1c(N)c(C(=O)NCc2cccs2)c2nc3ccccc3nc21,3.94% (inactive),7
CN(C)CCN=c1cc(-c2ccccc2)oc2ccc(Cl)cc12,10.8% (inactive),15.6
COc1ccc(Cn2c(=O)cc(C)[nH]c2=S)cc1,-15.8% (inactive),-20.1
CCCCCC(=O)Nc1ccc(C(=O)N/N=C/c2ccc([N+](=O)[O-])cc2)cc1,-17% (inactive),15.9
CC(c1ccco1)N(C(=O)c1ccc(S(=O)(=O)N2CCCCC2)cc1)c1ccccn1 (stereo not drawn),4.63% (inactive),-4.51
Cc1cc(C)c2nc(NC(=O)c3ccc4c(c3)OCO4)sc2c1,14.1% (inactive),-21.7
COc1cc(NC(=S)N2CCCC(C)C2)c(OC)cc1Cl (stereo not drawn),-3.52% (inactive),1.38
CCC(C)c1ccc(NC(=S)NCc2ccccn2)cc1 (stereo not drawn),71% (active),62.6
c1ccc2c(CSCc3nc4ccccc4[nH]3)cccc2c1,74.6% (active),69.3
